# Measured values from PMC7862700, “An all-to-all approach to the identification of sequence-specific readers for epigenetic DNA modifications on cytosine”.
# Assays:
# Test in all cases: DAPPL (digital affinity profiling via proximity ligation, sequencing); 10 mM Tris-HCl pH 7.5, 50 mM NaCl, 1 mM DTT, 4% glycerol, room temperature, 30 min; GST-TFs on glutathione beads, 16-mer random dsDNA library, 0.1% formaldehyde crosslink after washing; high values mean tight binding
# FEV = biological target: T1, FEV (Homo sapiens, UniProt Q99581 1-238); details: protein: recombinant; tags: N-terminal GST; dsDNA, one strand shown
# T1 sequence: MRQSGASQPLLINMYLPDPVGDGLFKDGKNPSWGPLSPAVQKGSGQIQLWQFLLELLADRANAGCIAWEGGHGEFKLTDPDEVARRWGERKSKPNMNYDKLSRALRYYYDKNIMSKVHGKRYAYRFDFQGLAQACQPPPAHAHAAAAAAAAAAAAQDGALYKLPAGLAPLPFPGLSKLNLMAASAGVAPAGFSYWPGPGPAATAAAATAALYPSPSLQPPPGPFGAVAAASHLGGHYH
# Summary of the method: (§1)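 Human transcription factors were made in yeast as GST fusions, captured on glutathione beads and barcoded with DNA. With a tag-only sample included, the pool was incubated with 200 nmole of a random double-stranded 16-mer DNA library in Tris/NaCl/DTT/glycerol buffer at room temperature for 30 min, then crosslinked with 0.1% formaldehyde after washing, ligated by proximity, amplified and sequenced. For binding signal, each hexamer's read frequency for a factor is divided by its frequency for the tag-only sample.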
# ETV5 = ETV5 (Homo sapiens, UniProt P41161 1-510); details: protein: recombinant; tags: N-terminal GST; dsDNA, one strand shown
# Sequence of ETV5 (P41161 whole entry): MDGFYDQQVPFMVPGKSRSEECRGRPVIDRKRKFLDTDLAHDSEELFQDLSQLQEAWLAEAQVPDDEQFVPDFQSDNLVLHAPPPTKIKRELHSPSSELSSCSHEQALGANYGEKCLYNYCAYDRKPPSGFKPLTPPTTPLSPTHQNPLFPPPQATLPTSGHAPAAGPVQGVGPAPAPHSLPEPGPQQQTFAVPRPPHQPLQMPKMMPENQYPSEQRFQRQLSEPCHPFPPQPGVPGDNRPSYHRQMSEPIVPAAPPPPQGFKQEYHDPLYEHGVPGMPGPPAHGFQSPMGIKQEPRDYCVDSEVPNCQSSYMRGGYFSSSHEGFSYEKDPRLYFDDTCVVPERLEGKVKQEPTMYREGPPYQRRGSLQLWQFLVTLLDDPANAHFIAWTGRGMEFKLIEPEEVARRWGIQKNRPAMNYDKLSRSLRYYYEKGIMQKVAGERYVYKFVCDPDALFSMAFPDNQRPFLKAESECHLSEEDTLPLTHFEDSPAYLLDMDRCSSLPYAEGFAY
# Summary of the method: as §1
# HSF1 = HSF1 (Homo sapiens, UniProt Q00613 1-529); details: protein: recombinant; tags: N-terminal GST; chain copies: 3; dsDNA, one strand shown
# Sequence of HSF1 (Q00613 whole entry): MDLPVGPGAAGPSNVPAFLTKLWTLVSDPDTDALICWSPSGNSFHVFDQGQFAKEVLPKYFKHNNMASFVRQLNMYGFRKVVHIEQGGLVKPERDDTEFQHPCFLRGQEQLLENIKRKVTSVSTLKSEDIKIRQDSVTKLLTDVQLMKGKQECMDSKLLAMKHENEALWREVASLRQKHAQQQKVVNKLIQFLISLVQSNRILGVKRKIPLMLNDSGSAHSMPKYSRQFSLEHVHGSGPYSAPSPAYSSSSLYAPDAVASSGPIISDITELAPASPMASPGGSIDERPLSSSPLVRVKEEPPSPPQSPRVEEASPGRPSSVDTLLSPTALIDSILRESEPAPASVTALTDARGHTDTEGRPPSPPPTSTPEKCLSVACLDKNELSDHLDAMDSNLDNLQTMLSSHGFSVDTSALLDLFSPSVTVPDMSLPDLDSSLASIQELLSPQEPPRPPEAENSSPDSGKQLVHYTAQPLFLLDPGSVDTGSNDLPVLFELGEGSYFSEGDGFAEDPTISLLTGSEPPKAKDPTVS
# Summary of the method: as §1
# SPIC = biological target: T2, SPIC (Homo sapiens, UniProt Q8N5J4 1-248); details: protein: recombinant; tags: N-terminal GST; dsDNA, one strand shown
# T2 sequence: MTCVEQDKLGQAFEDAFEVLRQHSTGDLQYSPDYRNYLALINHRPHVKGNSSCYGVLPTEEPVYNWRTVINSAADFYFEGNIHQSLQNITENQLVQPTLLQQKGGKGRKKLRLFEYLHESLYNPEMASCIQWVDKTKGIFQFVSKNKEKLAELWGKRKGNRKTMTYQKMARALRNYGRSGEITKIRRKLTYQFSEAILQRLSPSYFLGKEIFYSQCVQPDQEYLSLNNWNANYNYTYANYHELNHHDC
# Summary of the method: as §1
# ELF4 = ELF4 (Homo sapiens, UniProt Q99607 1-663); details: protein: recombinant; tags: N-terminal GST; dsDNA, one strand shown
# Sequence of ELF4 (Q99607 whole entry): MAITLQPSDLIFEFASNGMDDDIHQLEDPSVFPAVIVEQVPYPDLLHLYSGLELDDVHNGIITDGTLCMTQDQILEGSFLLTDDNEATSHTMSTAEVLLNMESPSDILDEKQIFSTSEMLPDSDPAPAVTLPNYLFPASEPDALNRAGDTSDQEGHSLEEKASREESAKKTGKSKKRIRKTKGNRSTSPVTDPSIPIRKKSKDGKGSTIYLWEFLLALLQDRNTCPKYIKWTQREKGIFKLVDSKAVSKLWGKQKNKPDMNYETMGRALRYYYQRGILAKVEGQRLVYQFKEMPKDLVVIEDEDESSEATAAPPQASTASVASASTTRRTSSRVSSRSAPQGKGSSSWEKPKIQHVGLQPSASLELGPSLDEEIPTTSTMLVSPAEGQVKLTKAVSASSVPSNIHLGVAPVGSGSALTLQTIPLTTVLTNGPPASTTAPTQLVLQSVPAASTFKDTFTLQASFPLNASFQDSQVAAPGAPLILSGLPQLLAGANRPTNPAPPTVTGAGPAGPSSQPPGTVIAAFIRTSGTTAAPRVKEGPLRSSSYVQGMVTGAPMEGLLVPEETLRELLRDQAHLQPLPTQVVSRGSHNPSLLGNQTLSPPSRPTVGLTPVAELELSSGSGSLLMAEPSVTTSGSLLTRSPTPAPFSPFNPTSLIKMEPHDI
# Summary of the method: as §1
# ELK4 = biological target: T3, ELK4 (Homo sapiens, UniProt P28324-2 1-405); details: protein: recombinant; tags: N-terminal GST; dsDNA, one strand shown
# T3 sequence: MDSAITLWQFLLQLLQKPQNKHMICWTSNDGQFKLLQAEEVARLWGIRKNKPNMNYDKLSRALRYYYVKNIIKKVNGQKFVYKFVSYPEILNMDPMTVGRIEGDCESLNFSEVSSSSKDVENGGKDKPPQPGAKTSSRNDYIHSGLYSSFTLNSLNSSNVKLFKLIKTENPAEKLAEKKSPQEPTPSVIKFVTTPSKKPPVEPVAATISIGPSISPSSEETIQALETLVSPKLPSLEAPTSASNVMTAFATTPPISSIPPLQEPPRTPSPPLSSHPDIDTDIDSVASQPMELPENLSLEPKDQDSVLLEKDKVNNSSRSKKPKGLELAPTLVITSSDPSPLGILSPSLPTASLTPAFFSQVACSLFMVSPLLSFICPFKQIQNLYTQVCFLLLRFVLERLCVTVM
# Summary of the method: as §1
# ETV2 = biological target: T4, ETV2 (Homo sapiens, UniProt O00321 1-342); details: protein: recombinant; tags: N-terminal GST; dsDNA, one strand shown
# T4 sequence: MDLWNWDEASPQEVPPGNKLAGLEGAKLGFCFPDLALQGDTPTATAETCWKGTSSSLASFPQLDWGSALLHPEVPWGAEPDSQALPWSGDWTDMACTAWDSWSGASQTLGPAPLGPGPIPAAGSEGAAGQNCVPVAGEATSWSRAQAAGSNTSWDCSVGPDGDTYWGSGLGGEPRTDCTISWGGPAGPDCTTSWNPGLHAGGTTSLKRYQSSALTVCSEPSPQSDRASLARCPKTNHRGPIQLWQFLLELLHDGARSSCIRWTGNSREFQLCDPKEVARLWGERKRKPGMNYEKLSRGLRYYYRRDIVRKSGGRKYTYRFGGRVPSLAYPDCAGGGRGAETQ
# Summary of the method: as §1
# ELF3 = biological target: T5, ELF3 (Homo sapiens, UniProt P78545 1-371); details: protein: recombinant; tags: N-terminal GST; dsDNA, one strand shown
# T5 sequence: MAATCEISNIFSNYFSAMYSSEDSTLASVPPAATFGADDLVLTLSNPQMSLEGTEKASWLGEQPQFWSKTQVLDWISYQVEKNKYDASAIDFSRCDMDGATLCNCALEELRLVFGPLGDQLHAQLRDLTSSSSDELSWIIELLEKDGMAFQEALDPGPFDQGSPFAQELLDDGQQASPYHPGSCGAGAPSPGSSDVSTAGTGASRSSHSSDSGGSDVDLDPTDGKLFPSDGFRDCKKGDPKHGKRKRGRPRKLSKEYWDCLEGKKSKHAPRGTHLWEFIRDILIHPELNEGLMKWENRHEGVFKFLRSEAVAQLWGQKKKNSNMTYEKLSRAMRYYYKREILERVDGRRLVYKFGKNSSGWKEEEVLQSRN
# Summary of the method: as §1
# CRX = CRX (Homo sapiens, UniProt O43186 1-299); details: protein: recombinant; tags: N-terminal GST; dsDNA, one strand shown
# Sequence of CRX (O43186 whole entry): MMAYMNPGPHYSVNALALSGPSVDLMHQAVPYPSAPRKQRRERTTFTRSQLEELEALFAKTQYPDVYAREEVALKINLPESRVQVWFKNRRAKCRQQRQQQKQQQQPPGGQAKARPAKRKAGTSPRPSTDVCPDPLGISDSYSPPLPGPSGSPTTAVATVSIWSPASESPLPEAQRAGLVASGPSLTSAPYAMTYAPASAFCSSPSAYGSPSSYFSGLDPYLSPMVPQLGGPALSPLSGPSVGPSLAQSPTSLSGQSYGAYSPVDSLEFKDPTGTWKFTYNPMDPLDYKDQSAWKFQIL
# Summary of the method: as §1
# ETV1 = ETV1 (Homo sapiens, UniProt P50549 1-477); details: protein: recombinant; tags: N-terminal GST; dsDNA, one strand shown
# Sequence of ETV1 (P50549 whole entry): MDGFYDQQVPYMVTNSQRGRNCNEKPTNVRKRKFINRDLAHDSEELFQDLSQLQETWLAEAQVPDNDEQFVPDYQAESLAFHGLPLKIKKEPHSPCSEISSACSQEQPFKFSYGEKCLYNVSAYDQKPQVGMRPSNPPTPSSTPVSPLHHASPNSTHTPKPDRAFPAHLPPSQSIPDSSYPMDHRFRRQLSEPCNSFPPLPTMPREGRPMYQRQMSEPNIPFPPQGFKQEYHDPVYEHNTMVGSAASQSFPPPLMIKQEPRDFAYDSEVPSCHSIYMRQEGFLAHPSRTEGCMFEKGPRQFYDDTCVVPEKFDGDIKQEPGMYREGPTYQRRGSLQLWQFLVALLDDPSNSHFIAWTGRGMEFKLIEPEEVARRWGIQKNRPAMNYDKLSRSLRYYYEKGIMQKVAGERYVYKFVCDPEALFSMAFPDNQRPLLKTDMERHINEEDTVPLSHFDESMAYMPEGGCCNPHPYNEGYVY
# Summary of the method: as §1
# ERF = biological target: T6, ERF (Homo sapiens, UniProt P50548 1-548); details: protein: recombinant; tags: N-terminal GST; dsDNA, one strand shown
# T6 sequence: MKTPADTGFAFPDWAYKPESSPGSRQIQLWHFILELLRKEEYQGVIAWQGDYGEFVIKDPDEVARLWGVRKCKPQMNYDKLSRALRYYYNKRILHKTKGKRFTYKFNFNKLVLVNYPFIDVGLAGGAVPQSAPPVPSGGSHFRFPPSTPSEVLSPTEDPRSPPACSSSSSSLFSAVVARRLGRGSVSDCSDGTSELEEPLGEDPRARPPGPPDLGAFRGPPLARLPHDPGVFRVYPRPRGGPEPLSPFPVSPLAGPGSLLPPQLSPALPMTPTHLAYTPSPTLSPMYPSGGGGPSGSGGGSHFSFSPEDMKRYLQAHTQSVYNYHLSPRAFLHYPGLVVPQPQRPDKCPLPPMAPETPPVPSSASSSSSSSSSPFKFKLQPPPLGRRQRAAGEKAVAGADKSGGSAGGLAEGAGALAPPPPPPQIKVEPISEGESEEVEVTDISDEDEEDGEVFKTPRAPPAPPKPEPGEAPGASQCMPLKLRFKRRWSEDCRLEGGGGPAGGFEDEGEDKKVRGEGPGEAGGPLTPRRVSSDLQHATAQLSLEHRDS
# Summary of the method: as §1
# ETV3L = biological target: T7, ETV3L (Homo sapiens, UniProt Q6ZN32 1-361); details: protein: recombinant; tags: N-terminal GST; dsDNA, one strand shown
# T7 sequence: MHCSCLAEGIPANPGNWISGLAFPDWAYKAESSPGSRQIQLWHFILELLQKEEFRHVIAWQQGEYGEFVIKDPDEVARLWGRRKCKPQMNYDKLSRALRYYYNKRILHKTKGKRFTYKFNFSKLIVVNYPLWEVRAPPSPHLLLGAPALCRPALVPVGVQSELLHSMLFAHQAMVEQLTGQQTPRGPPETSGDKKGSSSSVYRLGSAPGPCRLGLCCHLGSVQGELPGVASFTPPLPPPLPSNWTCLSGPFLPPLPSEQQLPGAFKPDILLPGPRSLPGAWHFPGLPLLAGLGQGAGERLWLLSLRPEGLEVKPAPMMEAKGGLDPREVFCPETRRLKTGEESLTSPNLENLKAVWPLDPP
# Summary of the method: as §1
# ETS2 = biological target: T8, ETS2 (Homo sapiens, UniProt P15036 1-469); details: protein: recombinant; tags: N-terminal GST; dsDNA, one strand shown
# T8 sequence: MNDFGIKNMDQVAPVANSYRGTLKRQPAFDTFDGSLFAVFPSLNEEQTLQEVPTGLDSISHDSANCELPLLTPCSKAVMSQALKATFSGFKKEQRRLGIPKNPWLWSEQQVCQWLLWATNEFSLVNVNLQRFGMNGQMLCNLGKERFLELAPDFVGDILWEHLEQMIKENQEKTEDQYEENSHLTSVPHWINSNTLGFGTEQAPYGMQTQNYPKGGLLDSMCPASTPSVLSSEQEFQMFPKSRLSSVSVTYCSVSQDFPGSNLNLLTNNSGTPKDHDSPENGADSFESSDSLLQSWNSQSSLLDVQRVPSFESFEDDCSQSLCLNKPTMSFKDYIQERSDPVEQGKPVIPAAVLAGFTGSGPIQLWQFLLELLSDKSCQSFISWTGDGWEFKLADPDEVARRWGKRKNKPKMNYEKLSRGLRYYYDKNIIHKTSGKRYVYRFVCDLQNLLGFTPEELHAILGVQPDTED
# Summary of the method: as §1
# SPDEF = biological target: T9, SPDEF (Homo sapiens, UniProt O95238 1-335); details: protein: recombinant; tags: N-terminal GST; dsDNA, one strand shown
# T9 sequence: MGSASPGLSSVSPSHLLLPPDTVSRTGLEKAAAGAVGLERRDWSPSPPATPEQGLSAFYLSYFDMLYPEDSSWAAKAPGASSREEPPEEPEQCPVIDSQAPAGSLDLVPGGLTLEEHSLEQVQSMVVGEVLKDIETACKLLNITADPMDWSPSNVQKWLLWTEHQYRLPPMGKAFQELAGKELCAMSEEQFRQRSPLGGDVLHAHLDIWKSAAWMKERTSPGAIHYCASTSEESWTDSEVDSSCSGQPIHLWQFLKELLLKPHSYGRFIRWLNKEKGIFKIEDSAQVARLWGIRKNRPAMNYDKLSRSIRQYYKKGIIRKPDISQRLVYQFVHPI
# Summary of the method: as §1
# ETV7 = biological target: T10, ETV7 (Homo sapiens, UniProt Q9Y603 1-341); details: protein: recombinant; tags: N-terminal GST; dsDNA, one strand shown
# T10 sequence: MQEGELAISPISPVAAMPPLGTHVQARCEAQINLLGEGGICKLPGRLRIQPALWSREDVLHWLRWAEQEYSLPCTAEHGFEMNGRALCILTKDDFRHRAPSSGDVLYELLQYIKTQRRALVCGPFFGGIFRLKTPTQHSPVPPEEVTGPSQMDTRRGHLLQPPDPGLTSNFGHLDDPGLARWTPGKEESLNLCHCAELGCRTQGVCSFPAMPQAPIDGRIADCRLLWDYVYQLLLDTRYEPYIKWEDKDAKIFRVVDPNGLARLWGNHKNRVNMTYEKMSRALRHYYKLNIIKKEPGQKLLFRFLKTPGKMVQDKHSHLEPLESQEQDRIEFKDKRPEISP
# Summary of the method: as §1
# ELF5 = biological target: T11, ELF5 (Homo sapiens, UniProt Q9UKW6-2 1-255); details: protein: recombinant; tags: N-terminal GST; dsDNA, one strand shown
# T11 sequence: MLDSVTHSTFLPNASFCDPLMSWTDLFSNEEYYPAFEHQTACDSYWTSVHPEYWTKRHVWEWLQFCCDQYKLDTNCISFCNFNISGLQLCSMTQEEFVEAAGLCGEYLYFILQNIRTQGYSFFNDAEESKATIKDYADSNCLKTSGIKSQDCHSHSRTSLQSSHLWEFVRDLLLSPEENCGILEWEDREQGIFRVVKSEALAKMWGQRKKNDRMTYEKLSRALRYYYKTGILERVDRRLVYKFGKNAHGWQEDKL
# Summary of the method: as §1
# ETV3 = biological target: T12, ETV3 (Homo sapiens, UniProt P41162-2 1-143); details: protein: recombinant; tags: N-terminal GST; dsDNA, one strand shown
# T12 sequence: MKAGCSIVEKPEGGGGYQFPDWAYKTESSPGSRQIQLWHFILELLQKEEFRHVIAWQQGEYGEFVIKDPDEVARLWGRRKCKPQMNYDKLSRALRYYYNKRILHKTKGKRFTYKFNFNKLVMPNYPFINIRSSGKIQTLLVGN
# Summary of the method: as §1
# ETV6 = ETV6 (Homo sapiens, UniProt P41212 1-452); details: protein: recombinant; tags: N-terminal GST; dsDNA, one strand shown
# Sequence of ETV6 (P41212 whole entry): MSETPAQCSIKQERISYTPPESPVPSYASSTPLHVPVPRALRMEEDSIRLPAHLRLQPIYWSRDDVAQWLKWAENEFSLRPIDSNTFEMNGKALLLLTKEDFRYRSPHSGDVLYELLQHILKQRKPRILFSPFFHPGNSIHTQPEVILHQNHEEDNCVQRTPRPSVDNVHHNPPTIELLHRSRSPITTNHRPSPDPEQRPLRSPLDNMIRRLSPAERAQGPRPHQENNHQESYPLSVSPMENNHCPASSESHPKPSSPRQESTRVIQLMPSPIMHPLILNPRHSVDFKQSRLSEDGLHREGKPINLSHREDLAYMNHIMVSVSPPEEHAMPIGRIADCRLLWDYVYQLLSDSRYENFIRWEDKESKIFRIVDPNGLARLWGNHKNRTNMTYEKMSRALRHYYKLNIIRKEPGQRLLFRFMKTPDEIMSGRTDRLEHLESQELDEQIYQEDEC
# Summary of the method: as §1
sequence,measurement,setting,value
CTTCCC,binding signal,FEV,"1.91 fold enrichment (6-mer frequency, TF over GST control)"
same,binding signal,ETV5,"2.24 fold enrichment (6-mer frequency, TF over GST control)"
same,binding signal,HSF1,"1.55 fold enrichment (6-mer frequency, TF over GST control)"
same,binding signal,SPIC,"2.34 fold enrichment (6-mer frequency, TF over GST control)"
same,binding signal,ELF4,"1.95 fold enrichment (6-mer frequency, TF over GST control)"
same,binding signal,ELK4,"1.81 fold enrichment (6-mer frequency, TF over GST control)"
same,binding signal,ETV2,"2.4 fold enrichment (6-mer frequency, TF over GST control)"
same,binding signal,ELF3,"2.12 fold enrichment (6-mer frequency, TF over GST control)"
same,binding signal,CRX,"1.33 fold enrichment (6-mer frequency, TF over GST control)"
same,binding signal,ETV1,"2.01 fold enrichment (6-mer frequency, TF over GST control)"
same,binding signal,ERF,"1.94 fold enrichment (6-mer frequency, TF over GST control)"
same,binding signal,ETV3L,"2.18 fold enrichment (6-mer frequency, TF over GST control)"
same,binding signal,ETS2,"2.32 fold enrichment (6-mer frequency, TF over GST control)"
same,binding signal,SPDEF,"2.14 fold enrichment (6-mer frequency, TF over GST control)"
same,binding signal,ETV7,"1.95 fold enrichment (6-mer frequency, TF over GST control)"
same,binding signal,ELF5,"3.61 fold enrichment (6-mer frequency, TF over GST control)"
same,binding signal,ETV3,"2.3 fold enrichment (6-mer frequency, TF over GST control)"
same,binding signal,ETV6,"2.54 fold enrichment (6-mer frequency, TF over GST control)"
